CXXC DNA block: inhibitors of human MLL CXXC domain-DNA interaction; Q03164; Potency, µM (series often up to 115 µM), inactives show at the top dose activity change, negative = inhibition, actives largely listed as inhibitors; AID 2662; MLL-CXXC / FITC-HOXA9 DNA fluorescence polarization; 290,000 tested, 0.037% active; active means well fitted inhibition curve with a large enough effect in the polarisation, with a control signal flat, not every such curve was filed as active; inconclusive means small, poorly fitted or top-dose-only effect, or effect the other way, or a change in a side signal; inactive means no such curve, though single readings can be large or run the other way; the % refers to the polarisation; further: potency means the concentration at half of the fitted maximal effect
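Fluorescence polarization: 7 uM MLL-CXXC (stock) preincubated 5 min with compounds, then 50 nM fluorescein-HOX-A9 DNA (stock) added; 30 min ambient. Buffer 50 mM Tris-HCl pH 7.5, 50 mM NaCl, 1 mM DTT, 0.05% BSA.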
Menin-MLL FL inh: menin-MLL binding inhibition, fluorescein peptide. Fluorescence polarization, fluorescein-MLL peptide displacement from menin. FP activity change, % at 61.4 µM. 290,000 tested, under 10 active; active means well fitted curve in the direction sought with a large enough effect in the polarisation, not every such curve was filed as active; inconclusive means small, poorly fitted or top-dose-only effect, or effect the other way, or a change in a side signal; inactive means no such curve, though single readings can be large or run the other way; the % refers to the polarisation; further: % of control where 0% means no effect
LMNA splice mod: changes lamin A minigene splicing in HeLa cells; HeLa LMNA splicing GFP/RFP minigene ratio, 48 h; Potency, µM (highest dose often 46.1 µM), for inactives: at the top dose ratio change, negative = inhibition, most hits filed as inhibitors; 200,000 tested, 0.01% active; AID 1487; active means well fitted inhibition curve with a large enough effect in the signal ratio, with a control signal flat, not every such curve was filed as active; inconclusive means small, poorly fitted or top-dose-only effect, or effect the other way, or a change in a side signal; the % refers to the signal ratio; further: potency means the concentration at half of the fitted maximal effect; on the % scale 0 is the no-effect control and ±100 the full control effect
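S3 HeLa cells stably expressing lamin A-EGFP splicing minigene plus DsRed2, 600 cells/well, 48 h compound exposure at 37C. Laser-scanning cytometry; analysed as GFP (500-530 nm)/RFP (575-640 nm) total intensity ratio; 0.5% DMSO vehicle.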
Menin MLL FP TR: inhibitors of human menin-MLL interaction, mutant MLL peptide | Potency, µM (titrated, usually from 61.6 µM), for inactives: at the top dose FP activity change, negative = inhibition, most hits filed as inhibitors | 270,000 tested, 0.23% active | Menin + Texas Red MLL mutant peptide, fluorescence polarization; active means well fitted inhibition curve with a large enough effect in the polarisation, with a control signal flat, not every such curve was filed as active; inconclusive means small, poorly fitted or top-dose-only effect, or effect the other way, or a change in a side signal; inactive means no such curve, though single readings can be large or run the other way; the % refers to the polarisation; further: potency means the concentration at half of the fitted maximal effect; % of control where 0% means no effect
MLL CXXC Fl: MLL CXXC-DNA interaction inhibition, fluorescein FP. shares compounds with CXXC DNA block. MLL CXXC-DNA binding, fluorescein FP. Potency, µM (top dose mostly 345 µM), without a hit: at the top dose activity change, negative = inhibition, actives largely listed as inhibitors. 200 tested, 70% active. AID 624160; further: potency means the concentration at half of the fitted maximal effect; nearly all actives have a fitted effect of over 80% in size
MLL CXXC TxRed: inhibitors of human MLL CXXC domain-DNA interaction, Texas Red format; 200 tested, 40% active; shares compounds with CXXC DNA block; MLL CXXC-DNA binding, Texas Red fluorescence polarization; Potency, µM (titrated, usually from 345 µM), without a hit: at the top dose activity change, negative = inhibition, usual class: inhibitors; further: potency means the concentration at half of the fitted maximal effect; on the % scale 0 is the no-effect control and ±100 the full control effect; nearly all actives have a fitted effect of over 75% in size
MLL CXXC HTRF: disrupts human MLL CXXC domain binding to DNA by HTRF; shares compounds with CXXC DNA block; MLL CXXC-DNA binding, HTRF, biochemical; Potency, µM (doses to about 172 µM), without a hit: at the highest dose activity change, negative = inhibition, hits mostly inhibitors; 210 tested, 30% active; AID 624162; further: on the % scale 0 is the no-effect control and ±100 the full control effect; nearly all actives have a fitted effect of over 80% in size
Active calls of the source: *; ? = inconclusive; nt = no result given; [ ] = another dose, or the depositor's remark. This is one part of a sample in which hits are shown more often than they occur. Unless noted, the call rests on the fitted dose curve; in most records, active means well fitted inhibition curve with a large enough effect; inconclusive means small, poorly fitted or top-dose-only effect; inactive means no such curve, though single readings can be large or run the other way.

SMILES	CXXC DNA block	Menin-MLL FL inh	LMNA splice mod	Menin MLL FP TR	MLL CXXC Fl	MLL CXXC TxRed	MLL CXXC HTRF
O=C(O)C1=CC(=C(c2ccc(O)c(C(=O)O)c2)c2ccc(O)c(C(=O)O)c2)C=CC1=O	10µM*	7	?	96%	13µM*	18µM*	2.4µM*
C=C(C)CC(C)(C)C	nt	1	nt	-11%	nt	nt	nt
CN(C)C1=C(Cl)C(=O)N(c2ccc(Cl)c(Cl)c2)C1=O	?	-19	nt	nt	179µM*	44%	?
COc1ccc(/C=C2/SC(=S)N(CCC(=O)O)C2=O)cc1	-29%	5	?	14%	nt	nt	nt
O=C(Nc1cccc(C(=O)Nc2ccc(S(=O)(=O)O)c3cc(S(=O)(=O)O)cc(S(=O)(=O)O)c23)c1)Nc1cccc(C(=O)Nc2ccc(S(=O)(=O)O)c3cc(S(=O)(=O)O)cc(S(=O)(=O)O)c23)c1	16µM*	?	-39%	21%	28µM*	100µM*	39µM*
COC(=O)c1ccc2c(c1)SC1=C(CCCC1=O)N2	28µM*	?	-6%	?	100µM*	142µM*	171%
CC1(C)CC(=O)c2sc(NC(=O)c3ccccc3)nc2C1	-10%	1	nt	18%	nt	nt	nt
COc1ccccc1NC(=S)NC(C)=O	?	-4	-16%[46 µM]	-1%	nt	nt	36%

Source: PubChem (National Center for Advancing Translational Sciences (NCATS))
